# Test results: PubChem BioAssay (NCATS)
# Records with an inconclusive call do not appear. Entries that show only a call come without a potency. The source made the active and inactive calls. Calls follow the shape of the full dose curve.
# Assay: Natriuretic polypeptide receptor (hNpr1) antagonism - Pilot counterscreen GloSensor control cell line (AID 1347045)
# Details: HEK293 cGMP GloSensor cells, SNP-stimulated luminescence, 20 min; series mostly up to 38.3 µM
# Protocol: F. Fan, B. F. Binkowski, B. L. Butler, P. F. Stecha, M. K. Lewis, K. V. Wood, Novel genetically encoded biosensors using firefly luciferase. ACS Chem Biol 3, 346-351 (2008).
# PROTOCOL TABLE (as described by Inglese J, Shamu CE and Guy RK. 2007)
# SEQUENCE No. (e.g., 1, 2, 3, etc.); […] (e.g., Cells, Incubation, Reagent, etc.); VALUE and DESCRIPTION.
# 1. Cells. Seed 1500 HEK293 cGMP-sensor cells per well in 4uL into Greiner 1536-well white/solid bottom high base, TC plates.
# 2. Incubation. Incubate plated cells at 37C in 5% CO2, 95% RH overnight.
# 3. Reagent. Add 1uL per well GloSensor reagent from Promega (2% final concentration) or CO2 independent media vehicle control to respective columns of Greiner 1536-well plates.
# 4. Incubation. Incubate plated cells at room temperature for 2 h, protect from light.
# 5. Compounds. Library compounds and DMSO vehicle control added at 23nL per well, transferred by Pin Tool.
# 6. Incubation. Incubate plated cells for 30 min. at room temperature, protect from light.
# 7. Detector. GloSensor baseline pre-read luminescence measured using CCD-based camera (Viewlux).
# 8. Compound. Add 1uL of sodium nitroprusside (SNP) to 50 uM final concentration to stimulate soluble guanylyl cyclase (GC) or CO2 independent media as vehicle control.
# 9. Incubation. Incubate treated cells at room temperature for 20 min., protect from light.
# 10. Detector. GloSensor post-SNP luminescence measured using CCD-based camera (Viewlux).
# NOTES (numbers refer to Sequence numbers above; values are from representative experiments)
# 1. HEK293 cells expressing GIP/pGS-40F were grown to 85-95% confluence (48-72 h) in T175 culture flasks (CO2 independent media supplemented with 10% FBS, 1% Pen/Strep antibiotics, and 1 ug/mL puromycin). Trypsinize and harvest cells from T175 culture flasks and filter through 40 um cell strainer. Cells counted with Invitrogen Countess (30,000,000 - 50,000,000 cells/flask).
# 2. Cells incubated for 24 h. at 37C in 95% RH incubator with metal lid having gas-exchange holes.
# 3. Prepare GloSensor Reagent (Promega): Reconstitute GloSensor luciferase substrate by adding 8.2mL Hepes buffer to 250mg substrate, mix well, protect from light and stored at -80C. Prepare a fresh 12% GloSensor solution in CO2 independent supplemented plating media (see above). Mix well and store at ambient temperature, protected from light. 1uL 12% GloSensor Luciferase Reagent added (2% final concentration) to respective columns of 9 x 1536-well Greiner plate with BioRaptr, 1uL CO2 independent plating media added to respective columns as vehicle control with BioRaptr.
# 4. Cells incubated for 2 h. at ambient temperature, protected from light with metal lid having gas-exchange holes.
# 5. 23nL of LOPAC128 library compounds (7 plates) or DMSO vehicle control transferred to 9 Greiner white/solid bottom high base, TC plates in 7 interplate 1:5 titrations (see Yasgar, A. et al. 2008) with Pintool. Two of the 9 plates are DMSO-only in compound field at beginning and end of compound library-treated plates.
# 6. Cells incubated for 30-50 min. at ambient temperature protected from light with metal lid having gas-exchange holes.
# 7. Read GloSensor + Antagonist/Compound baseline Luminescence on the ViewLux [Exposure, 30 s; Gain, High; Speed, Slow; Binning, 2X]
# 8. SNP solution prepared at 500 mM (in H2O) stock concentration. From this a working dilution was prepared at 300 uM in CO2 Independent media. 1uL of 300 uM SNP (50 uM final concentration) or CO2 Independent media vehicle control dispensed into respective columns of 9 x Greiner 1536-well white/solid bottom, tissue culture plates with BioRaptr.
# 9. Cells incubated for 20 min. at ambient temperature, protected from light with metal lid having gas-exchange holes.
# 10. Read final luminescence on the ViewLux. [Exposure, 30 s; Gain, High; Speed, Slow; Binning, 2X.]
# […]
# Potency is read from the fitted curve at half-maximal effect.
row,SMILES,Potency
1,CC(CCc1ccc(O)cc1)NCCc1ccc(O)c(O)c1 (stereo not given),inactive
2,CCC1(c2ccccc2)C(=O)NCNC1=O,inactive
3,NC12CC3CC(CC(C3)C1)C2,inactive
4,O=C(CCCN1CCC(O)(c2ccc(Cl)cc2)CC1)c1ccc(F)cc1,inactive
5,COc1ccccc1OCC(O)CN1CCN(CC(=O)Nc2c(C)cccc2C)CC1 (stereo not given),inactive
6,Nc1nc2c(ncn2COC(CO)CO)c(=O)[nH]1,inactive
7,NCCc1cnc[nH]1,inactive
8,N[C@@H](Cc1c[nH]c2ccc(O)cc12)C(=O)O,inactive
9,O=c1[nH]cc(F)c(=O)[nH]1,inactive
10,O=c1c(O)c(-c2ccc(O)c(O)c2)oc2cc(O)cc(O)c12,inactive
11,NC(=O)NO,inactive
12,CN1CCC(=C2c3ccccc3C=Cc3ccccc32)CC1,inactive
13,CN1C2CCC1CC(OC(=O)C(CO)c1ccccc1)C2 (stereo not given),inactive
14,COc1ccccc1OCCNCC(O)COc1cccc2[nH]c3ccccc3c12 (stereo not given),inactive
15,CN1C(C(=O)Nc2ccccn2)=C(O)c2ccccc2S1(=O)=O,inactive
16,CCC1(C)CC(=O)NC1=O (stereo not given),inactive
17,CC12CC3CC(C)(C1)CC(N)(C3)C2,inactive
18,CNCCCC12CCC(c3ccccc31)c1ccccc12,inactive
19,Cc1ccc(C(=O)Nc2ccc(S(=O)(=O)O)c3cc(S(=O)(=O)O)cc(S(=O)(=O)O)c23)cc1NC(=O)c1cccc(NC(=O)Nc2cccc(C(=O)Nc3cc(C(=O)Nc4ccc(S(=O)(=O)O)c5cc(S(=O)(=O)O)cc(S(=O)(=O)O)c45)ccc3C)c2)c1,inactive
20,CN1CCN(C2=Nc3cc(Cl)ccc3Nc3ccccc32)CC1,inactive

row,SMILES,Potency
1,COc1ccc2c(c1)c(CC(=O)O)c(C)n2C(=O)c1ccc(Cl)cc1,inactive
2,CCOC(=O)C(C)(C)Oc1ccc(Cl)cc1,inactive
3,CN(C)CCOC(c1ccccc1)c1ccccc1,inactive
4,COc1cc2nc(N3CCN(C(=O)c4ccco4)CC3)nc(N)c2cc1OC,inactive
5,CCCNCC(O)COc1ccccc1C(=O)CCc1ccccc1 (stereo not given),inactive
6,CCOC(=O)c1ncn2c1CN(C)C(=O)c1cc(F)ccc1-2,inactive
7,CN(C)CCC=C1c2ccccc2C=Cc2ccccc21,inactive
8,COc1cc2c(c(OC)c1OC)-c1ccc(OC)c(=O)cc1[C@@H](NC(C)=O)CC2,inactive
9,CCc1cccc2c3c([nH]c12)C(CC)(CC(=O)O)OCC3 (stereo not given),inactive
10,NC(=O)OCC(COC(N)=O)c1ccccc1,inactive
11,COc1ccc2[nH]cc(CCNC(C)=O)c2c1,inactive
12,COc1ccccc1N1CCN(CC(O)COc2cccc3ccccc23)CC1 (stereo not given),inactive
13,NC(CO)C(=O)NNCc1ccc(O)c(O)c1O (stereo not given),inactive
14,CN(C)C(=O)C(CCN1CCC(O)(c2ccc(Cl)cc2)CC1)(c1ccccc1)c1ccccc1,26.1 µM (active)
15,Cn1c(=O)c2[nH]cnc2n(C)c1=O,inactive
16,C[C@H]1c2cccc(O)c2C(O)=C2C(=O)[C@]3(O)C(O)=C(C(N)=O)C(=O)[C@@H](N(C)C)[C@@H]3[C@@H](O)[C@@H]21,inactive
17,Nc1c2c(nc3ccccc13)CCCC2,inactive
18,CCN1CCCC1CNC(=O)c1cc(S(=O)(=O)CC)c(N)cc1OC (stereo not given),inactive
19,CCCCc1oc2ccccc2c1C(=O)c1cc(I)c(OCCN(CC)CC)c(I)c1,inactive
20,Cc1cn([C@H]2C=C[C@@H](CO)O2)c(=O)[nH]c1=O,inactive
